Bioassay records: PubChem, National Center for Advancing Translational Sciences (NCATS)
The list is not random: actives were taken first. Their share in the collection is about 2.3%.
Pol III holo inh = blocks replication by bacterial DNA polymerase III holoenzyme | reconstituted DNA polymerase III holoenzyme replication, biochemical | Potency, µM (highest dose often 57.1 µM), for the others: top-dose activity change, negative = inhibition | 0.25% of 71,000 active; note: potency is the fitted concentration of half-maximal effect; % is set by controls: 0 for no effect and ±100 for the full control effect
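Reconstituted *E. coli* holoenzyme (0.35 nM Pol III, 1 nM beta, 154 nM SSB, 2 nM primase) was preincubated with compound for 15 min at RT. Synthesis on 1.4 nM ssM13Gori ran 35 min, then was stopped with PicoGreen/EDTA and read as dsDNA fluorescence.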
BRCT PPI green = blocks human BRCA1 BRCT binding to phosphopeptide, green readout | P38398 | BRCA1 BRCT-phosphopeptide binding, green fluorescence polarization | Potency, µM (highest dose often 76.9 µM), for the others: at the top dose activity change, negative = inhibition, usual class: inhibitors | 0.05% of 75,000 active;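 note: potency is the fitted concentration of half-maximal effect; plate controls were peptide without protein for full effect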
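Compounds were incubated for 12 min at room temperature with a complex of 100 nM fluorescein-tagged pBACH1 decapeptide and 250 nM His-tagged BRCT protein. Buffer was phosphate pH 7.3 with EDTA, DTT and Tween 20. Disruption of binding lowers the polarization signal.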
Tau fil binding = tau filament binding; P10636; recombinant tau filaments, thioflavin S fluorescence, 15 h; filaments grown with octadecylsulfate alongside compound; Potency, µM (titrated, usually from 57.1 µM), without a hit: at the highest dose activity change, negative = inhibition; 2% of 71,000 active; AID 596;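 note: potency is the fitted concentration of half-maximal effect; % is set by controls: 0 for no effect and ±100 for the full control effect; actives lower thioflavin S fluorescence by blocking filaments or displacing dye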
Target sequence (P10636 whole entry, looked up): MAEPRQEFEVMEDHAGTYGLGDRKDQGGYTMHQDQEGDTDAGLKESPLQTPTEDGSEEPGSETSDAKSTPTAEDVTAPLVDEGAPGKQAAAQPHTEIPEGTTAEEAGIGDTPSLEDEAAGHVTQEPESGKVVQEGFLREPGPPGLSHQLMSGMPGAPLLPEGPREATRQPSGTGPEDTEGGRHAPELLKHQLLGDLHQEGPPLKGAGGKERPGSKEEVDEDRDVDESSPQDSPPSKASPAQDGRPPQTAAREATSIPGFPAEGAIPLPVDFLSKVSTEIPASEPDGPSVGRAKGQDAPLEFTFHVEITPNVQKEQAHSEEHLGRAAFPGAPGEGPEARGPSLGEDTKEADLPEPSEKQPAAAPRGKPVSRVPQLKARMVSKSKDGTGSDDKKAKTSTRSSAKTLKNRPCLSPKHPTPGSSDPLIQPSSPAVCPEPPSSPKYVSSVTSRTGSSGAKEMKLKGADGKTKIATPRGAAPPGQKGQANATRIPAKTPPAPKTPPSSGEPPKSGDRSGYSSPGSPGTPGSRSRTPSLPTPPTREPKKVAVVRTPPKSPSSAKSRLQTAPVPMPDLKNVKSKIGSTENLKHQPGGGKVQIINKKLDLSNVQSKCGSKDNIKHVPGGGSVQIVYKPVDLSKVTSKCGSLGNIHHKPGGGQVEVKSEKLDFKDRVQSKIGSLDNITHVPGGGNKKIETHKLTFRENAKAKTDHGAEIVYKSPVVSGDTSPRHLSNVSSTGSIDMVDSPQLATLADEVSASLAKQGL
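Assay mix: 1 uM His-tagged tau, 30 uM sodium octadecylsulfate, thioflavine S dye in HEPES/NaCl/DTT buffer. Compound is added prior to the inducer. Fluorescence after 15 h at 37 C.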
Hsp90 Hop PPI = changes Hsp90-Hop TPR2A binding signal, up or down | AlphaScreen TPR2A-His6 binding biotin-Hsp90 C-terminal peptide | Potency, µM (doses to about 57 µM), for inactives: top-dose activity change, negative = inhibition | 0.44% of 71,000 active | AID 595; active = well fitted curve in either direction with a large enough effect; inconclusive = small, poorly fitted or top-dose-only effect, or another doubt; note: potency is the fitted concentration of half-maximal effect; % is set by controls: 0 for no effect and ±100 for the full control effect
TsaE inh = YjeE (TsaE) inhibition, E. coli | P0AF67 | purified YjeE enzyme, qHTS inhibition assay | Potency, µM | 0.05% of 71,000 active
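Fluorescence polarization of a BODIPY Texas Red–ADP probe (2 uM) bound to purified YjeE (10 uM) was read after 15 min room-temperature incubation with compounds. Loss of polarization marks inhibitors; ADP serves as titrated control.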
BRCT inh red = inhibitors of human BRCA1 BRCT-phosphoprotein interaction (red fluorophore); P38398; BRCT-phosphopeptide binding, red fluorescence polarization; Potency, µM (top dose mostly 76.9 µM), inactives show at the top dose activity change, negative = inhibition, hits mostly inhibitors; 0.03% of 75,000 active; note: % is set by controls: 0 for no effect and ±100 for the full control effect
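Rhodamine-labelled pBACH1 10-mer (100 nM) bound to BRCT domain (100 nM) at pH 7.3; compounds incubated 12 min room temperature, polarization read. Free peptide defines full inhibition; unlabelled decapeptide titrated as control.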
* hit, by the source's call; i = inactive; u = inconclusive; x = no result shown; ! = repeats disagree; [ ] = another dose, or the depositor's remark. Unless noted, calls come from the whole dose curve; as a rule, active = well fitted curve in the direction sought with a large enough effect; inconclusive = small, poorly fitted or top-dose-only effect, or another doubt; inactive = no such curve, though single readings can be large; an effect the other way counts as inactive or inconclusive.

SMILES	Pol III holo inh	BRCT PPI green	Tau fil binding	Hsp90 Hop PPI	TsaE inh	BRCT inh red
C=C(C)COc1ccc(-c2ncncc2Oc2ccc(OC)cc2)c(O)c1	1%	3%	20µM*	13%	i	-1%
O=C1c2ccccc2C(=O)c2c(O)c(O)cc(O)c21	x	-21%	x	x	x	40µM*
c1ccc2nc3c(nc2c1)c1ccccc1n3CCN1CCOCC1	-18%	0%	13µM*	11%	i	-1%
CN1CC[C@H](CN2c3ccccc3Sc3ccccc32)C1	-3%[11.4 µM]	-1%[15.4 µM]	4µM*	-1%[11 µM]	i	0%[15.4 µM]
COCCn1c(=O)c(-c2cccc(C#N)c2)nc2cnc(N3CCN(C)CC3)nc21	-10%	-2%	-11%	-4%	i	3%
CN1CCN(c2nc3ccccc3nc2C(C#N)C(=O)OC2CCCCC2)CC1 (centres undefined)	4%	3%	0.63µM*	-6%	i	1%
CCOc1cccc(C(=O)c2ccc(O)c(O)c2O)c1	x	1%[3.08 µM]	x	x	x	0%
CCc1ccc(C2C(C#N)=C(N)SC(N)=C2C#N)s1	-4%	10%	25µM*	-16%	i	0%
CCOc1ccc(NC(=O)c2ccco2)cc1	1%	1%	-7%	0%	i	0%
CCOc1cc(-c2cc(-c3ccc(N)cc3)nc(N)c2C#N)ccc1O	-6%	-7%	32µM*	u	i	-3%
N/N=C1/c2ccccc2N[C@H]1OC(=O)Nc1ccccc1	u	0%[15.4 µM]	3.2µM*	-8%[11 µM]	i	1%[15.4 µM]
N#CCCN1CCN(C(=S)c2ccc(-c3ccc(Cl)c(Cl)c3)o2)CC1	25%	-2%	13µM*	u	i	-1%
C[C@@]12CCC(OC(=O)c3ccccc3)CC1CCc1ccccc12 (some centres undefined)	x	-3%	x	x	x	-2%
N#C/C(=C\c1ccc(O)c(O)c1)C(=O)NCCCNC(=O)/C(C#N)=C/c1ccc(O)c(O)c1	2.5µM*	-1%	5%	2µM*	i	-2%
Cn1c(=O)c2cc(S(=O)(=O)Nc3ccc4c(c3)OCO4)ccc2n(C)c1=O	1%	0%	1%	-4%	i	2%
CCc1cc2c(nc1CC)CCN(CC/C(C)=N/OCC[C@@H]1C=C[C@H](OC(C)=O)[C@H](COC(C)=O)O1)C2	x	-1%[15.4 µM]	x	x	x	0%[15.4 µM]
CN1CCN([C@@H]2Cc3ccccc3Sc3ccc(Cl)cc32)CC1	-8%	1%	8%	-9%	i	2%
C[C@H](NC(=O)/C(C#N)=C/c1ccc(O)c(O)c1)c1ccccc1	-8%	-2%	u	7.9µM*!	i	-1%
CS(=O)(=O)Nc1cccc(-c2ccc3ncnc(NCc4cccs4)c3c2)c1	-3%	2%	32%	-6%	i	1%
CO[C@@]12C[C@@H](COC(=O)c3cncc(Br)c3)CN(C)[C@H]1Cc1cn(C)c3cccc2c13	-4%	-3%	u	10µM*!	i	-2%
CCN(CC)c1ccc(NC(=O)CN2CCN(c3ccc(F)cc3)CC2)cc1	-6%	-2%	u	-25%	i	1%
C=CCc1cccc(CNc2nc3ccccc3n2CCN2CCOCC2)c1O	-3%	-3%	25µM*	-16%	i	0%
NCCSCCC(=O)O	-5%[11.4 µM]	-1%[15.4 µM]	1%[11.4 µM]	0%[11 µM]	i	-1%[15.4 µM]
C=CCOC(=O)C(C#N)c1nc2ccccc2nc1N1CCN(Cc2ccccc2)CC1 (centres undefined)	0%	3%	1.6µM*	-14%	i	1%
COC(=O)c1cc2nc(-c3ccc(OC)cc3)cc(C(F)(F)F)n2n1	2%	1%	219%	6%	i	1%
SMILES	Pol III holo inh	BRCT PPI green	Tau fil binding	Hsp90 Hop PPI	TsaE inh	BRCT inh red
C/C=C1\CC2C=CC1C2 (centres undefined)	1%	-1%	3%	3%	i	0%
C=C1CC[C@@H](O)C/C1=C/C=C1\CCC[C@]2(C)[C@@H]1CC[C@H]2[C@@H](C)/C=C\[C@@H](C)C(C)C	5%	x	11%	-5%	i	x
Brc1ccc(-c2nn3c(-c4ccncc4)nnc3s2)o1	-6%	0%	12%	-3%	i	-2%
Cn1c(=O)c(-c2cc(F)cc(F)c2)nc2cnc(Oc3cccc(Cl)c3)nc21	4%	-1%	10µM*	-2%	i	-3%
O[C@@](CCN1CCCCC1)(c1ccccc1)C1CCCCC1	-4%[25.6 µM]	-1%[34.4 µM]	-16%[25.6 µM]	-6%[26 µM]	i	-1%[34.4 µM]
Cc1ccc2c(c1)c1c3n2CCN=C3CCC1	0%	0%	13µM*	-9%	i	1%
O=c1cc(-c2cccc(O)c2)oc2c(O)c(O)ccc12	u	0%	u	-26%	i	1%
CSc1ccc2c(c1)N(CCC1CCCCN1C)c1ccccc1S2 (centres undefined)	x	0%[3.08 µM]	x	x	x	-1%
O=C(CSc1nc2ccccc2s1)c1sc2sc3ccccc3[n+]2c1O	-27%[11.4 µM]	8%[15.4 µM]	-5%[11.4 µM]	u	u	3%[15.4 µM]
COCCn1c(=N)c(C(=O)NCCc2ccccc2)cc2c(=O)n3cccc(C)c3nc21	-3%	4%	3.2µM*	-1%	i	-2%
Fc1ccc(Nc2ncnc3ccc(-c4ccoc4)cc23)cc1	12%	-1%	-16%	-5%	i	-1%
OCCN1CCN(CCCN2c3ccccc3Sc3ccc(Cl)cc32)CC1	-12%[25.6 µM]	-2%	27%[25.6 µM]	-6%[26 µM]	i	-2%
Clc1ccc2c(c1)C1OCCC1C(c1ccco1)N2 (centres undefined)	4%	0%	25µM*	u	i	-3%
CN(C)CCN(Cc1ccccc1)S(=O)(=O)c1cccc2cccnc12	-2%	1%	-21%	-2%	i	-4%
O=C(Nc1cccc(N2CCCC2)c1)c1cccs1	-3%	-1%	13µM*	-17%	i	-2%
COc1ccc(-c2cnc(N)nc2-c2ccc(OC)cc2O)cc1	-4%	-2%	u	-15%	i	0%
CCN(CC)C(=O)c1sc2nc(-c3ccncc3)[nH]c(=O)c2c1C	-3%	-1%	-15%	0%	i	0%
